Test results: the supplement of paper PMC8728848
The full list was thinned out, with the strongest signals kept by preference.

How the values were obtained:
Experiment in all cases: glycan array binding signal (z-score within array); higher = stronger binding
Details in all cases: glycan notation: IUPAC condensed, linker removed
GalNAc(a1-3)Gal = biological target: GalNAc(a1-3)Gal
Outline: (§1)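 Negative Z-scores can be read as non-binding. The Z-score is calculated within each array and then averaged across arrays of one protein sequence at different concentrations or buffers and across linkers. Arrays, 3228 in all, were curated from the Consortium for Functional Glycomics database and kept only where the protein sequence was available.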

GalNAc(a1-3)GalNAc = biological target: GalNAc(a1-3)GalNAc
Outline: as §1

[1] = biological target: GalNAc(a1-3)GalNAc(a1-3)Gal(a1-4)Gal(b1-4)GlcNAc
Outline: as §1

[2] = biological target: GalNAc(a1-3)GalNAc(b1-3)Gal(a1-4)Gal(b1-4)GlcNAc
Outline: as §1

Glc(b1-4)Glc = biological target: Glc(b1-4)Glc
Outline: as §1

Glc(b1-6)Glc = biological target: Glc(b1-6)Glc
Outline: as §1

GlcA(b1-3)Gal = biological target: GlcA(b1-3)Gal
Outline: as §1

[3] = biological target: GlcA3S(b1-3)Gal(b1-4)GlcNAc(b1-3)Gal(b1-4)Glc
Outline: as §1

[4] = biological target: GlcNAc(a1-3)Gal(b1-4)GlcNAc
Outline: as §1

[5] = biological target: GlcNAc(a1-4)Gal(b1-4)GalNAc
Outline: as §1

[6] = biological target: GlcNAc(a1-4)Gal(b1-4)GlcNAc(b1-3)Gal(b1-4)GlcNAc
Outline: as §1

[7] = biological target: GlcNAc(a1-4)Gal(b1-4)GlcNAc(b1-3)Gal(b1-4)GlcNAc(b1-3)Gal(b1-4)GlcNAc
Outline: as §1

[8] = biological target: GlcNAc(b1-2)[GlcNAc(b1-4)]Man(a1-3)[GlcNAc(b1-4)][GlcNAc(b1-2)[GlcNAc(b1-6)]Man(a1-6)]Man(b1-4)GlcNAc(b1-4)[Fuc(a1-6)]GlcNAc
Outline: as §1

[9] = biological target: GlcNAc(b1-2)[GlcNAc(b1-6)]Man(a1-6)[GlcNAc(b1-2)Man(a1-3)][GlcNAc(b1-4)]Man(b1-4)GlcNAc(b1-4)GlcNAc
Outline: as §1

[10] = biological target: GlcNAc(b1-3)Gal(b1-4)GlcNAc(b1-3)Gal(b1-4)GlcNAc(b1-2)Man(a1-3)[GlcNAc(b1-3)Gal(b1-4)GlcNAc(b1-3)Gal(b1-4)GlcNAc(b1-2)Man(a1-6)]Man(b1-4)GlcNAc(b1-4)[Fuc(a1-6)]GlcNAc
Outline: as §1

[11] = biological target: GlcNAc(b1-3)Gal(b1-4)GlcNAc(b1-3)Gal(b1-4)GlcNAc(b1-3)Gal(b1-4)GlcNAc(b1-2)Man(a1-3)[GlcNAc(b1-3)Gal(b1-4)GlcNAc(b1-3)Gal(b1-4)GlcNAc(b1-3)Gal(b1-4)GlcNAc(b1-2)Man(a1-6)]Man(b1-4)GlcNAc(b1-4)GlcNAc
Outline: as §1

[12] = biological target: GlcNAc(b1-3)Gal(b1-4)GlcNAc(b1-3)Gal(b1-4)GlcNAc(b1-3)Gal(b1-4)GlcNAc(b1-2)Man(a1-3)[GlcNAc(b1-3)Gal(b1-4)GlcNAc(b1-3)Gal(b1-4)GlcNAc(b1-3)Gal(b1-4)GlcNAc(b1-2)Man(a1-6)]Man(b1-4)GlcNAc(b1-4)[Fuc(a1-6)]GlcNAc
Outline: as §1

Kdn(a2-3)Gal(b1-4)GlcNAc = biological target: Kdn(a2-3)Gal(b1-4)GlcNAc
Outline: as §1

[13] = biological target: Neu5Ac(a2-3)Gal(b1-3)GalNAc(b1-3)Gal(a1-4)Gal(b1-4)Glc
Outline: as §1

[14] = biological target: Neu5Ac(a2-3)Gal(b1-3)GalNAc(b1-4)[Neu5Ac(a2-8)Neu5Ac(a2-3)]Gal(b1-4)Glc
Outline: as §1

[15] = biological target: Neu5Ac(a2-3)Gal(b1-3)[Fuc(a1-4)]GlcNAc(b1-3)Gal(b1-4)[Fuc(a1-3)]GlcNAc
Outline: as §1

[16] = biological target: Neu5Ac(a2-3)Gal(b1-4)GlcNAc(b1-3)Gal(b1-4)GlcNAc
Outline: as §1

[17] = biological target: Neu5Ac(a2-3)Gal(b1-4)GlcNAc(b1-3)Gal(b1-4)GlcNAc(b1-3)Gal(b1-4)GlcNAc
Outline: as §1

[18] = biological target: Neu5Ac(a2-3)Gal6S(b1-4)GlcNAc
Outline: as §1

[19] = biological target: Neu5Ac(a2-6)Gal(b1-4)GlcNAc(b1-2)Man(a1-3)[Gal(b1-4)GlcNAc(b1-2)Man(a1-6)]Man(b1-4)GlcNAc(b1-4)GlcNAc
Outline: as §1

[20] = biological target: Neu5Ac(a2-6)Gal(b1-4)GlcNAc(b1-3)Gal(b1-4)GlcNAc(b1-3)Gal(b1-4)GlcNAc(b1-2)Man(a1-3)[Neu5Ac(a2-6)Gal(b1-4)GlcNAc(b1-3)Gal(b1-4)GlcNAc(b1-3)Gal(b1-4)GlcNAc(b1-2)Man(a1-6)]GalNAc
Outline: as §1

[21] = biological target: Neu5Ac(a2-6)Gal(b1-4)GlcNAc(b1-3)Gal(b1-4)[Fuc(a1-3)]GlcNAc(b1-3)Gal(b1-4)[Fuc(a1-3)]GlcNAc
Outline: as §1

Neu5Ac(b2-6)GalNAc = biological target: Neu5Ac(b2-6)GalNAc
Outline: as §1

[22] = biological target: Neu5Ac9Ac(a2-6)Gal(b1-4)GlcNAc
Outline: as §1

B1: HPA (Helix pomatia), Q575S3 (protein)
chain: MWAHLTGLLLICALSLSAAQRAQTGEIDCGSDSSWPKDPSDNPNRDNTREIVKHVTFSPQFCREPKVILSVTTLDAEHTKNLRYEARLKSVSPSGLSASCYSWHDGTIYRMKLSWLAVED
Q: How did the “glycan array binding signal (z-score)” value (GalNAc(a1-3)Gal) turn out when B1 was run?
A: Its value is 4.18.

Q: What about the “glycan array binding signal (z-score)” value (GalNAc(a1-3)GalNAc) of the same binder?
A: The value was 4.53.

Q: What about the “glycan array binding signal (z-score)” value [1] of the same binder?
A: The value was 5.04.

Q: What about the “glycan array binding signal (z-score)” value [2] of the same binder?
A: The value was 5.7.

Q: And the “glycan array binding signal (z-score)” value (Glc(b1-4)Glc)?
A: The value was -0.26.

Q: And the “glycan array binding signal (z-score)” value (Glc(b1-6)Glc)?
A: The value was -0.266.

Q: What about the “glycan array binding signal (z-score)” value (GlcA(b1-3)Gal) of the same binder?
A: Its value is -0.262.

Q: And the “glycan array binding signal (z-score)” value [3]?
A: The value was -0.256.

Q: And the “glycan array binding signal (z-score)” value [4]?
A: The value was 4.69.

Q: And the “glycan array binding signal (z-score)” value [5]?
A: Its value is 1.46.

Q: And the “glycan array binding signal (z-score)” value [6]?
A: The value was 4.37.

Q: And the “glycan array binding signal (z-score)” value [7]?
A: The value was 4.21.

Q: What about the “glycan array binding signal (z-score)” value [8] of the same binder?
A: Its value is 0.175.

Q: And the “glycan array binding signal (z-score)” value [9]?
A: Its value is -0.24.

Q: What about the “glycan array binding signal (z-score)” value [10] of the same binder?
A: Its value is -0.243.

Q: What about the “glycan array binding signal (z-score)” value [11] of the same binder?
A: The value was -0.257.

Q: And the “glycan array binding signal (z-score)” value [12]?
A: The value was -0.241.

Q: What about the “glycan array binding signal (z-score)” value (Kdn(a2-3)Gal(b1-4)GlcNAc) of the same binder?
A: The value was -0.262.

Q: And the “glycan array binding signal (z-score)” value [13]?
A: The value was -0.243.

Q: What about the “glycan array binding signal (z-score)” value [14] of the same binder?
A: Its value is -0.245.

Q: And the “glycan array binding signal (z-score)” value [15]?
A: Its value is -0.209.

Q: What about the “glycan array binding signal (z-score)” value [16] of the same binder?
A: Its value is -0.267.

Q: What about the “glycan array binding signal (z-score)” value [17] of the same binder?
A: The value was -0.265.

Q: And the “glycan array binding signal (z-score)” value [18]?
A: The value was -0.273.

Q: And the “glycan array binding signal (z-score)” value [19]?
A: Its value is -0.261.

Q: And the “glycan array binding signal (z-score)” value [20]?
A: Its value is -0.164.

Q: And the “glycan array binding signal (z-score)” value [21]?
A: The value was -0.253.

Q: What about the “glycan array binding signal (z-score)” value (Neu5Ac(b2-6)GalNAc) of the same binder?
A: Its value is -0.269.

Q: What about the “glycan array binding signal (z-score)” value [22] of the same binder?
A: Its value is -0.274.
